An excerpt weighted towards active compounds, which were near 2.8% of everything screened.
Pol kappa inh-1: DNA polymerase kappa (human) inhibition; purified Pol kappa, fluorescent DNA synthesis assay, 10 min; Q9UBT6; AID 588579; 0.53% of 400,000 active; Potency, µM (highest dose often 107 µM), for the others: at the highest dose activity, negative = inhibition, hits mostly inhibitors; further: potency means the concentration at half of the fitted maximal effect; on the % scale 0 is the no-effect control and ±100 the full control effect
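Inhibition of 10 nM Pol kappa is measured by a fluorescent read-out at 0 and 10 min following addition of 50 nM substrate (final), with a 15-min room-temperature compound preincubation.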
POLI inh: inhibitors of human DNA polymerase iota | Q9UNA4 | Pol iota fluorescent replication assay, 10 min | Potency, µM (doses to about 115 µM), for the others: at the highest dose activity, negative = inhibition, actives largely listed as inhibitors | 1% of 390,000 active; further: potency means the concentration at half of the fitted maximal effect
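Pol iota at 10 nM preincubated 15 min with compounds at room temperature; reaction started with fluorescent substrate, 50 nM final. Fluorescence read kinetically at 0 and 10 min; buffer-only wells as negative control.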
WRN inhibitor: blocks human WRN helicase. Q14191. WRN helicase unwinding, fluorescent forked duplex, kinetic. Potency, µM (doses to about 114 µM), inactives show at the top dose activity change, negative = inhibition, most hits filed as inhibitors. 0.46% of 360,000 active; further: potency means the concentration at half of the fitted maximal effect; on the % scale 0 is the no-effect control and ±100 the full control effect; nearly all actives have a fitted effect of over 55% in size
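WRN at 20 nM final was preincubated with compound for 15 min at room temperature; reaction started with 100 nM forked duplex oligonucleotide carrying fluorophore and quencher plus 2 mM ATP (final). Unwinding followed kinetically by red fluorescence (ex 525/em 598 nm).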
POLB inh: inhibitors of human DNA polymerase beta | Potency, µM (titrated, usually from 114 µM), inactives show top-dose activity change, negative = inhibition, hits mostly inhibitors | 1.3% of 340,000 active | Pol beta primer extension/strand displacement, fluorescence kinetic; further: potency means the concentration at half of the fitted maximal effect; on the % scale 0 is the no-effect control and ±100 the full control effect
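Kinetic readout of DNA synthesis with strand displacement by Pol beta. Compound and 10 nM enzyme sit 15 min at room temperature; 50 nM substrate starts the reaction, read immediately and at 10 min.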
Pol eta inh-1: DNA polymerase eta (human) inhibition; Q9Y253; recombinant Pol eta, fluorescent DNA replication assay; Potency, µM (top dose mostly 114 µM), for the others: top-dose activity change, negative = inhibition, most hits filed as inhibitors; 1.2% of 390,000 active; AID 588591; further: potency means the concentration at half of the fitted maximal effect; on the % scale 0 is the no-effect control and ±100 the full control effect
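Pol eta (10 nM) was preincubated with compounds for 15 min at room temperature, after which fluorescent replication substrate (50 nM final) was added to start the reaction. Fluorescence was read kinetically at 0 and 10 min.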
PI5P4Ka inh: blocks human PI5P4K alpha kinase activity | PI5P4Kalpha enzyme, ADP-Glo luminescence, 60 min; stronger effect = lower value | max response, % | 1.2% of 330,000 active | AID 652105; active means max response of -50% or lower; inconclusive means between -30% and -50%; inactive means -30% or higher; further: value at the top dose of about 77 µM; on the % scale 0 is the no-effect control and ±100 the full control effect
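Reactions run in 0.038 M HEPES pH 7.4, 0.28 mM EGTA, 0.1% CHAPS and 5% DMSO, with PI5P4Kalpha, substrate, compound and 5 microM ATP final, one hour at room temperature. Readout is ADP-Glo luminescence.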
TbPGK inh: TbPGK inhibition, hit validation; shares compounds with Pol kappa inh-1; TbPGK coupled GAPDH assay, Kinase-Glo luminescence; Potency, µM (highest dose often 57.5 µM), without a hit: top-dose activity change, negative = inhibition, most hits filed as inhibitors; 79% of 500 active; further: potency means the concentration at half of the fitted maximal effect; on the % scale 0 is the no-effect control and ±100 the full control effect; nearly all actives have a fitted effect of over 65% in size
Pol iota confirm: Human Pol iota inhibitor confirmatory assay; shares compounds with Pol kappa inh-1; Pol iota primer extension, TAMRA/BHQ fluorescence; Potency, µM, actives largely listed as inhibitors; 77% of 1,500 active; AID 720496; further: potency means the concentration at half of the fitted maximal effect
Pol kappa inh-2: confirmation of human DNA polymerase kappa inhibitors. Potency, µM, actives largely listed as inhibitors. purified Pol-kappa, fluorescent strand-displacement substrate. 76% of 920 active. shares compounds with Pol eta inh-1. AID 720501; further: potency means the concentration at half of the fitted maximal effect
Pol eta inh-2: Pol eta (human) inhibition, cherry-pick confirmation. shares compounds with Pol eta inh-1. Pol eta primer extension, TAMRA/BHQ fluorescence, 10 min. Potency, µM, actives largely listed as inhibitors. 64% of 2,600 active. AID 720502; further: potency means the concentration at half of the fitted maximal effect
* = called active by the depositor; [ ] = dose if it differs, or a comment. Unless noted, the call rests on the fitted dose curve; in most records, active means well fitted curve in the direction sought with a large enough effect; inconclusive means small, poorly fitted or top-dose-only effect, or another doubt; inactive means no such curve, though single readings can be large; an effect the other way counts as inactive or inconclusive.

Screening COc1ccc(C2C(C#N)=C(N)OC3=C2C(=O)CC(C)(C)C3)cc1 (stereo unspecified) returned Pol kappa inh-1 3%, POLI inh -8%, WRN inhibitor 1%, POLB inh -5%, Pol eta inh-1 -18% and PI5P4Ka inh -5.
Screening Cc1ccc(S(=O)(=O)c2c(N)n(CCCN(C)C)c3nc4ccccc4nc23)cc1 returned Pol kappa inh-1 -7%, POLI inh -3%, WRN inhibitor -4%, POLB inh 0%, Pol eta inh-1 -14% and PI5P4Ka inh -1.
O=C(N/N=C/c1ccco1)c1cc(-c2ccc(Cl)s2)[nH]n1 was read as Pol kappa inh-1 -29%, POLI inh inconclusive, WRN inhibitor -16%, POLB inh inconclusive, Pol eta inh-1 -9% and PI5P4Ka inh -22.
`O=C(Nc1ccc(S(=O)(=O)Nc2nccs2)cc1)/C(=C/c1ccccc1Cl)NC(=O)c1ccccc1` gave Pol kappa inh-1 -25%, POLI inh -13%, WRN inhibitor -26%[57.1 µM], POLB inh -1%, Pol eta inh-1 inconclusive, PI5P4Ka inh -29 and Pol eta inh-2 inconclusive.
O=C1C2CC=C(Cl)CC2C(=O)N1CCCCCCN1C(=O)C2CC=C(Cl)CC2C1=O (stereo unspecified) was read as Pol kappa inh-1 79µM*, POLI inh 18µM*, WRN inhibitor inconclusive, POLB inh 20µM*, Pol eta inh-1 20µM*, Pol iota confirm 60* and Pol eta inh-2 30*.
`Cc1noc(C)c1S(=O)(=O)Nc1ccc2c(c1)C(=O)N([C@@H](C)CO)C[C@H](C)[C@@H](CN(C)Cc1ccc(C(F)(F)F)cc1)OCCCC[C@H](C)O2` gave WRN inhibitor -4%, Pol eta inh-1 -14% and PI5P4Ka inh -5.
For COc1ccc(/C=N/Nc2ncc(Br)cn2)c(OC)c1 the results were Pol kappa inh-1 5%, POLI inh -4%, WRN inhibitor inconclusive, POLB inh 4.5µM*, Pol eta inh-1 28µM*, PI5P4Ka inh inconclusive, Pol iota confirm 42* and Pol kappa inh-2 15*.
Screening CCc1cccc(NC(=O)COc2cc(=O)n(CC)c3ccccc23)c1 returned Pol kappa inh-1 -16%, POLI inh -2%, POLB inh 1% and Pol eta inh-1 -6%.
For COc1cccc(N=c2oc3ccc(OC)cc3cc2-c2nc3ccccc3[nH]2)c1 the results were Pol kappa inh-1 -36%, POLI inh inconclusive, WRN inhibitor inconclusive, POLB inh inconclusive, Pol eta inh-1 45µM*, Pol iota confirm 34* and Pol eta inh-2 76*.
For CC(C)(C)OC(=O)NCCc1nnc(SCC(=O)Nc2cccc(Cl)c2)o1 the results were Pol kappa inh-1 -12%, POLI inh 44%, WRN inhibitor 4%, POLB inh -6%, Pol eta inh-1 -13% and PI5P4Ka inh 0.
`O=C(NC(Cc1ccccc1)C(=O)O)/C(=C/c1cccc(Br)c1)NC(=O)c1ccco1` (stereo unspecified) gave Pol kappa inh-1 -18%, POLI inh 3%, WRN inhibitor -10%, POLB inh 0%, Pol eta inh-1 -13% and PI5P4Ka inh 2.
Screening Cc1cccc(NC(=O)CCc2nc3sc4c(c3c(=O)[nH]2)CCCC4)c1 returned Pol kappa inh-1 0%, POLI inh 17%, WRN inhibitor -2%, Pol eta inh-1 inconclusive and PI5P4Ka inh 1.
Cc1cccc(NC(=S)NC(C)C(c2ccccc2)N2CCN(C)CC2)c1C (stereo unspecified) was read as Pol kappa inh-1 -7%, POLI inh 105%, WRN inhibitor 2%, POLB inh 2%, Pol eta inh-1 -5% and PI5P4Ka inh -7.
Screening O=C(O)CCN1C(=O)/C(=C/c2cn(-c3ccccc3)nc2-c2cccs2)SC1=S returned Pol kappa inh-1 89µM*, POLI inh 32µM*, WRN inhibitor -22%[11.6 µM], POLB inh -16%, Pol eta inh-1 35µM*, PI5P4Ka inh -3, Pol iota confirm 19* and Pol eta inh-2 43*.
`O=C(Nc1cccc(Cl)c1)N1CCOCC1` gave Pol kappa inh-1 -12%, POLI inh -26%, WRN inhibitor -10%, POLB inh -13%, Pol eta inh-1 -20% and PI5P4Ka inh -1.
Cc1c(CCC(=O)O)c(=O)oc2c(C)c3occ(-c4ccc(Br)cc4)c3cc12 was read as Pol kappa inh-1 -5%, POLI inh 143%, WRN inhibitor 63µM*, POLB inh 43%, Pol eta inh-1 18µM*, PI5P4Ka inh -25, Pol iota confirm 34* and Pol eta inh-2 inconclusive.
For O=C(N=Nc1c(O)[nH]c2ccc([N+](=O)[O-])cc12)c1ccccc1Cl the results were Pol kappa inh-1 6%, POLI inh 38%, WRN inhibitor -7%[11.6 µM], POLB inh -30%, Pol eta inh-1 40µM*, PI5P4Ka inh 0, Pol iota confirm 67* and Pol eta inh-2 inconclusive.
For O=C(CSc1nc(-c2cccc(Cl)c2)nc2cc(=O)[nH]n12)Nc1ccccc1 the results were Pol kappa inh-1 -35%, POLI inh inconclusive, POLB inh 20µM*, Pol eta inh-1 50µM*, Pol iota confirm 60* and Pol eta inh-2 85*.
Cc1cccc(C(=O)OCC(=O)N2CC(C)OC(C)C2)c1C (stereo unspecified) was read as Pol kappa inh-1 -17%, POLI inh 20%, WRN inhibitor -11%, POLB inh 11%, Pol eta inh-1 7% and PI5P4Ka inh 1.
For O=C(C[N+]12CN3CN(CN(C3)C1)C2)c1ccc(-c2ccccc2)cc1 the results were Pol kappa inh-1 -15% and POLI inh 12%.
For CN1CCN(C(=O)C2CCCN(S(=O)(=O)c3ccc(Br)cc3)C2)CC1 (stereo unspecified) the results were Pol kappa inh-1 -1%, POLI inh 15%, WRN inhibitor -21%, POLB inh 12%, Pol eta inh-1 -5% and PI5P4Ka inh -2.
`CC(=O)c1ccc(S(=O)(=O)N2Cc3ccccc3CC2C(=O)O)cc1` (stereo unspecified) gave Pol kappa inh-1 50µM*, POLI inh inconclusive, WRN inhibitor inconclusive, POLB inh 13µM*, Pol eta inh-1 5µM*, PI5P4Ka inh 0, Pol iota confirm 27* and Pol eta inh-2 15*.
